Screens as filed in PubChem.
Only some compounds are listed: those with a hit (about 10% of all), similar ones and a draw of the others.
CtBP-E1A inh: blocks the CtBP interaction with E1A. AlphaScreen GST-E1A/His-CtBP binding, 1536-well; stronger effect = lower value. activity change, % (concentration not given with the values). 340,000 tested, 0.49% active. AID 651724; in the data active = activity change below about -65%; inconclusive = mostly about -30% to -63%; note: % is set by controls: 0 for no effect and ±100 for the full control effect
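Protein mix (5X: 125 nM each GST-E1A, His-CtBP) was incubated with pinned compound 2 h at 37 deg C in dark, in 50 mM Tris pH 8.0 buffer with 300 mM NaCl. Glutathione donor and nickel acceptor beads followed; AlphaScreen signal read after 1 h.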
JMJD2A Tudor inh: JMJD2A Tudor domain (human) inhibition; AlphaScreen JMJD2A-Tudor / H3K4me3 peptide binding; Potency, µM (titrated, usually from 114 µM), inactives show at the highest dose activity change, negative = inhibition, hits mostly inhibitors; 390,000 tested, 4.4% active; AID 504339; note: potency is the fitted concentration of half-maximal effect; % is set by controls: 0 for no effect and ±100 for the full control effect; nearly all actives have a fitted effect of over 50% in size
Target sequence (O75164 whole entry, looked up, the tested form may be a part): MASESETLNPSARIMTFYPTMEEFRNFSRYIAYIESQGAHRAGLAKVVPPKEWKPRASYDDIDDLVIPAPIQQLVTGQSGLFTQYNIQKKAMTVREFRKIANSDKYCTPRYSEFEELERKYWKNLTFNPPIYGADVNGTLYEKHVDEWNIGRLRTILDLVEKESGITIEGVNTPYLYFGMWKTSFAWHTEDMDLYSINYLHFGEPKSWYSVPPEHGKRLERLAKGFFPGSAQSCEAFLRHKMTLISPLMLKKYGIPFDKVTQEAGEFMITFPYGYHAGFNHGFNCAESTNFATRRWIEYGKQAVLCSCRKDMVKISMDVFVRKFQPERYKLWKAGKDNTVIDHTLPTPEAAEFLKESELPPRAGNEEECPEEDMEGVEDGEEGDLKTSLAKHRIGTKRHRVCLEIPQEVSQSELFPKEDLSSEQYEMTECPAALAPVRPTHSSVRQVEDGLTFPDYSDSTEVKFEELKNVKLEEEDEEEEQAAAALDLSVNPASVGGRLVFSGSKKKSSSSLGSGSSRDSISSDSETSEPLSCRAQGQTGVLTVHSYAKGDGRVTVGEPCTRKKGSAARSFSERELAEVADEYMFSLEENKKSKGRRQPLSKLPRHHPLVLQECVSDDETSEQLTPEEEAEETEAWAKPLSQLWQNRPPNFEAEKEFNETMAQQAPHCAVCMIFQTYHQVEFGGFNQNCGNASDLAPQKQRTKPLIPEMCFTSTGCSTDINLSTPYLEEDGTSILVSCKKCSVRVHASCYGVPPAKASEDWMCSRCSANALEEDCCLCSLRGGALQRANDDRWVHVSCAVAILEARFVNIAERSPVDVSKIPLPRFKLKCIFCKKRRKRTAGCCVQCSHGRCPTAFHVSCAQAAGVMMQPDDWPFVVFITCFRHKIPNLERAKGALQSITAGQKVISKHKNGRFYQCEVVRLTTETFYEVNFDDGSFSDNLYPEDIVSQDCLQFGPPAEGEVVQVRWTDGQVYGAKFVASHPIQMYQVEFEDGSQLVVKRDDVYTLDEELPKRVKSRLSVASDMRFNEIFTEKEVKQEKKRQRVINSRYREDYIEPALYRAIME
Six1-Eya2 blk: blocks human Six1 binding to Eya2; Q15475+O00167; AlphaScreen GST-Six1/His-Eya2 binding, biochemical; stronger effect = lower value; activity change, % (no concentration beside the values); 360,000 tested, 0.56% active; AID 651725; in the data active = activity change below about -65%; inconclusive = mostly about -30% to -63%; note: % is set by controls: 0 for no effect and ±100 for the full control effect
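AlphaScreen luminescence read after one hour at 37 °C in darkness. Pin-transferred compounds met GST-Six1 and His-Eya2 protein (5X stock 250 nM/500 nM) plus glutathione donor and Ni-chelate acceptor beads (5X, 50 ug/mL).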
HP1b chromo inh: HP1-beta chromodomain-methylated histone interaction inhibition; 390,000 tested, 0.56% active; AlphaScreen HP1-beta / biotin-H3K9me3 peptide binding; P83916; Potency, µM (highest dose often 114 µM), without a hit: at the top dose activity change, negative = inhibition, actives largely listed as inhibitors; AID 540317; note: potency is the fitted concentration of half-maximal effect; nearly all actives have a fitted effect of over 70% in size
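HP1-beta protein (50 nM final) preincubated 30 min at room temperature with biotinylated H3(1-18)K9me3 peptide (50 nM) in PBS pH 7.4, 0.01% Tween-20, then compound added for 30 min. AlphaScreen streptavidin donor/nickel chelate acceptor beads (10 ug/mL final), 30 min dark, luminescence read.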
BAZ2B inh: blocks human BAZ2B. 360,000 tested, 4.4% active. Q9UIF8. AlphaScreen BAZ2B-H3K14Ac peptide displacement. Potency, µM (top dose mostly 114 µM), inactives show top-dose activity change, negative = inhibition, most hits filed as inhibitors; note: potency is the fitted concentration of half-maximal effect; % is set by controls: 0 for no effect and ±100 for the full control effect; nearly all actives have a fitted effect of over 60% in size
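AlphaScreen luminescence quantifies BAZ2B engagement of H3K14Ac peptide; the protein and biotinylated peptide are both at 50 nM final, buffer PBS pH 7.4 with 0.01% Tween-20, all steps at room temperature.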
G9a inh: inhibitors of human histone lysine methyltransferase G9a; G9a H3K9 monomethylation, AlphaScreen, 2 h; Potency, µM (series often up to 102 µM), for inactives: at the highest dose activity, negative = inhibition, most hits filed as inhibitors; 350,000 tested, 8.8% active; Q96KQ7; note: potency is the fitted concentration of half-maximal effect; % is set by controls: 0 for no effect and ±100 for the full control effect; nearly all actives have a fitted effect of over 75% in size
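Signal arises when biotinylated H3K9 peptide, once monomethylated, bridges streptavidin donor and antibody-captured acceptor beads. Enzyme at 20 nM was preincubated 15 min with test compounds; peptide 500 nM and SAM 20 uM then reacted for 2 h.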
Starred values were filed as active, the others as inactive; u = inconclusive; x = not tested or not shown; ! = not active in a repeat; [ ] = remark or other dose. Unless noted, calls come from the whole dose curve; as a rule, active = well fitted inhibition curve with a large enough effect; inconclusive = small, poorly fitted or top-dose-only effect; inactive = no such curve, though single readings can be large or run the other way.

SMILES	CtBP-E1A inh	JMJD2A Tudor inh	Six1-Eya2 blk	HP1b chromo inh	BAZ2B inh	G9a inh
CC(C)NCC(O)c1cc(O)cc(O)c1 (stereo not drawn)	2	-1%	1	21%	2%	25µM*!
COC(=O)C1C(=O)C2=C(CC1C)NC(=O)CC2c1ccc(F)cc1 (stereo not drawn)	-1	-8%	15	4%	-3%	26%[12.7 µM]
COC(=O)C1CCN(C(=O)c2ccc(OC3CCN(Cc4ccccn4)CC3)cc2)CC1	-6	u	8	30%	-1%	-38%
COc1ccc(C)cc1N(C)C(=O)c1c2c(nc3ccccc13)C(=O)N(C1CCCCC1)C2	x	-28%	x	u	-7%	15%[59 µM]
CCOC(=O)c1c(C)[nH]c(C(=O)CSc2nnc(Nc3ccccc3F)s2)c1C	1	-24%	1	18%	-37%	18µM*
CN(CC(=O)NCc1ccc(Cl)cc1)S(=O)(=O)c1ccc2[nH]c3c(c2c1)CCCC3	x	u	x	-2%	-29%	10µM*
CC1Cc2ccccc2N1C(=O)CNc1cccc(S(=O)(=O)N2CCCC2)c1 (stereo not drawn)	-8	6.3µM*	-9	-22%	u	50µM*
O=c1[nH]c(/C=C\c2ccc(O)c(O)c2)nc(O)c1[N+](=O)[O-]	u	u	-23	-4%	u	40µM*
Cc1ccc(-n2ncc3c(NCc4cccnc4)ncnc32)c(C)c1	-2	-13%	5	6%	-34%	-6%
Cc1cccc(NC(=O)N2CCc3c(sc4c3CCCC4)C2c2ccc(F)cc2)c1 (stereo not drawn)	x	-23%	x	4%	-22%	-8%[59 µM]
CCC(C)C(=O)Nc1nc2ccc(S(C)(=O)=O)cc2s1 (stereo not drawn)	x	-1%[11.4 µM]	0	4%	-6%	32µM*
COc1cc(C(c2nnnn2C2CCCC2)N2CCc3ccccc3C2)ccc1O (stereo not drawn)	-5	u	14	u	-30%	1.8µM*
C=CCSc1nnc(NC(=O)CSc2nc3ccccc3[nH]2)s1	-6	1%	-4	27%	-8%	1.8µM*
O=C(Cn1ncc2c(=O)oc3ccccc3c21)NCc1ccc(Cl)cc1	x	-15%	x	21%	-3%	-38%[59 µM]
O=[N+]([O-])c1ccc(-c2csc3[n+]2CCS3)cc1	1	-14%	-5	17%	1%	35µM*
COc1cc(NC(=O)c2cccc(Cl)c2)c(OC)cc1NC(=O)CN1CCOCC1	-14	u	-16	15%	u	45µM*
CCN(CC)C(=O)CC(c1ccc2c(c1)OCO2)c1c(OC)cc(OC)c2ccc(=O)oc12 (stereo not drawn)	1	-34%	0	4%	-35%	-3%[59 µM]
N#Cc1cc2c(=O)n3ccccc3nc2n(-c2nnc(SCc3ccc(F)cc3)s2)c1=O	x	8%	x	46%	0%	0%[59 µM]
O=C1C=C(c2ccccc2)CC(c2cccs2)C1n1cnc([N+](=O)[O-])c1 (stereo not drawn)	-2	-13%	-5	u	-36%	45µM*
Clc1ccc(OCCCCN2CCCCC2)cc1	-1	1µM*	7	u	50µM*	10µM*
CC(C)[C@H]1C=C(C(=O)O)O[C@@H](OCc2ccc(CO)cc2)C1	-3	89µM*	-5	25%	u	u
Cc1cc(C(=O)OCC(=O)Nc2cc(S(=O)(=O)N(C)C)ccc2C)c2ccccc2n1	3	-15%	-17	4%	-22%	8%
COc1ccccc1NC(=O)C1=C(C)Nc2ncnn2C1c1cccn1C (stereo not drawn)	x	-13%	x	19%[57 µM]	-22%	0%[59 µM]
Cc1ccc(-c2cn3cccnc3n2)cc1NC(=O)c1ccc(Br)o1	-9	6%	-4	23%	12%	18%[59 µM]
CC(=O)N1CCC(=NNc2ccnc3cc(Cl)ccc23)CC1	0	-14%	-4	42%	u	28µM*
Cc1cccc(-n2c(O)c(C=Nc3ccccc3)c3ccccc3c2=O)n1	-10	11µM*	-10	u	-30%	u
